A structure can be active in one record and inactive in another. Activity calls are given as the source filed them. Rule for the calls: active = hit-call score of the fitted dose curve at least 0.9, where 1 is the maximum; inactive = score below 0.9.

Read-out in the assay: Tissue Factor, F3 (gene 2152)
The assay can be described thus: BSK_LPS_TissueFactor: BioMAP Diversity Plus: LPS Assay for Tissue Factor Biomarker Activity (AID 2283084). The note with it: primary human HUVEC with PBMC; actives raise or lower the signal. How it is done:
BSK_LPS is a cell-based, multiplexed-readout assay that uses umbilical vein endothelium and peripheral blood mononuclear cells, a human vascular primary cell co-culture, with measurements taken at 24 hours after chemical dosing in a 96-well plate.BSK_LPS_TissueFactor is an assay component measured in the BSK_LPS assay. It measures CD142 Tissue Factor antibody related to regulation of gene expression using ELISA technology.Data from the assay component BSK_LPS_TissueFactor was analyzed into 1 assay endpoint. This assay endpoint, BSK_LPS_TissueFactor, was analyzed with bidirectional fitting relative to DMSO as the negative control and baseline of activity. Using a type of binding reporter, gain or loss-of-signal activity can be used to understand changes in the signaling as they relate to the gene F3. Furthermore, this assay endpoint can be referred to as a primary readout, because this assay has produced multiple assay endpoints where this one serves a signaling function. To generalize the intended target to other relatable targets, this assay endpoint is annotated to the cytokine intended target family, where the subfamily is coagulation factor.
The levels of cell surface (or secreted, indicated by the prefix "s") biomarker endpoints were measured by ELISA. Overt cytotoxicity to cells in confluent adherent cultures (all systems other than the BT system) was assessed by measuring total protein levels using sulforhodamine B (SRB) staining in parallel cultures at the time of biomarker measurements, indicated as SRB endpoints. For proliferation assays for adherent cell types, individual cell types are cultured at sub-confluence and relative cell numbers quantified by SRB staining at time points optimized for each system (48 h: 3C and CASM3C systems; 72 h: BT and HDF3CGF systems; 96 h: SAg system). SRB was performed by staining cells with 0.1% SRB after fixation with 10% TCA and reading wells at 560 nm.Viability and proliferation of PBMC (T cells) was quantified by Alamar Blue reduction for the SAg and BT systems. For PBMC viability (referred to as PBMC Cytotoxicity within the assay endpoint names), cells were plated (75,000/well in a 96-well plate) and then chemical samples added for 1 h before addition of activators, SEB and TSST-1 (20 ng/mL final concentration each). Cells were incubated for 90 h. Then, Alamar Blue (20 uL/well) (Invitrogen, Cat DAL1100) was added for 6 h, and the plates were read with a fluorescence microplate reader at 546/580 nm (excitation/emission). For PBMC proliferation, cells were plated and activated as above but incubated for only 16 h prior to addition of Alamar Blue. Plates were read after 6 h.
With `CCC[Si](OC(C)=O)(OC(C)=O)OC(C)=O`, the result was inactive.
For the molecule `CC[N+](CC)(CC(=O)Nc1c(C)cccc1C)Cc1ccccc1` (tested in a mixture with another compound), the outcome was inactive.
Same read-out and setting: under `COc1cc(CNC(=O)CCCC/C=C/C(C)C)ccc1O` stands “inactive”.
For orientation: AC50 means the concentration giving half of the maximal activity seen. As for `O=[N+]([O-])c1cc(S(=O)(=O)Nc2ccccc2)ccc1Nc1ccccc1`, the outcome was inactive and the AC50 is 2.78 µM (active).
As for `Cc1cc(-n2nc3ccc(Cl)cc3n2)c(O)c(C(C)(C)C)c1`, the result was inactive.
On the same count and under the same terms, under `COc1ccc(C(=O)c2ccccc2O)c(O)c1` stands “inactive”.
Regarding `COC(=O)/C=C\C(=O)OC`, the result was inactive.
With `C1CN(CCOCCN2CCOCC2)CCO1`, the outcome was inactive.
As for `CCCCCCCCCCC1CO1` (centres undefined), the concentration at half-maximal activity (AC50) is 38.5 µM (active).
`COc1ccccc1Oc1c(NS(=O)(=O)c2ccc(C(C)(C)C)cc2)nc(-c2ncccn2)nc1OCCO`: the outcome was inactive.
For the molecule `Sc1nc2ccccc2s1`, the half-maximal activity concentration (AC50) is 4.28 µM (active).
Regarding `OC(C(F)(F)F)(C(F)(F)F)C(O)(C(F)(F)F)C(F)(F)F`, the concentration at half-maximal activity (AC50) is 30 µM (active).
Same read-out and setting: to `CCCCCCCCCCCCCCCCCC[N+](C)(C)C` belongs 8.03 µM (active).
`CC[N+](CC)(CC(=O)Nc1c(C)cccc1C)Cc1ccccc1`: the result was inactive.
On the same count and under the same terms, to `Cc1cccnc1` belongs “inactive”; to `O=C(C(=O)c1ccccc1)c1ccccc1`, “inactive”; to `Cc1c(C(N)=O)cc([N+](=O)[O-])cc1[N+](=O)[O-]`, “inactive”.
The same measure, in the same setting: under `CCCCCCCCCC/C=C/C1CC(=O)OC1=O` (centres undefined) stands “inactive”.
Still for that read-out and setting: to `CN(C)Cc1cc(C(C)(C)C)c(O)c(C(C)(C)C)c1` belongs “inactive”.
In the case of `CN(C)CCC(c1ccc(Cl)cc1)c1ccccn1` (centres undefined), the result was inactive.
As to `CCCCC(CC)COC(=O)C=Cc1ccc(OC)cc1` (centres undefined), the half-maximal activity concentration (AC50) is 7.72 µM (active) and the result was inactive.
Consider `CC(C)C1OCCN1CCOC(=O)NCCCCCCNC(=O)OCCN1CCOC1C(C)C` (centres undefined), for which the result was inactive.
On the same count and under the same terms, under `CCCCCCC(O)CCCCCCCCCCC(=O)OC` (centres undefined) stands “inactive”; under `CC(C)CC(=O)CC(C)CC(C)C` (centres undefined), “inactive”; under `CCC(C)=NO`, “inactive”.
Turning to `CN(C)c1ccc(C(c2ccccc2)c2ccc(N(C)C)cc2)cc1`, the outcome was inactive.
Turning to `Oc1cccc2ccccc12`, the AC50 was 6.27 µM (active).

The values above are taken from PubChem BioAssay (EPA / NIEHS).
